Reference: PubChem BioAssay (NCATS)
Inconclusive results are not listed. Active and inactive are the calls of the source. Unless noted, the call rests on the fitted dose curve; in most records, active means well fitted curve in the direction sought with a large enough effect; inconclusive means small, poorly fitted or top-dose-only effect, or another doubt; inactive means no such curve, though single readings can be large; an effect the other way counts as inactive or inconclusive.

Legend:
[1] = qHTS Assay for Identification of Small Molecule Agonists for Thrombopoietin (TPO) Signaling Pathway (AID 917); settings: TPO signaling pathway reporter cells, agonist qHTS, stimulated with TPO at its EC50; series mostly up to 38.5 µM
How it was run: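 Luciferase reporter (Glycoprotein IIb promoter) in IL-3-deprived Ba/F3 cells carrying human TPO receptor; compounds co-added with 26 pM TPO, incubated 24 h, 37 C. Steadylite luminescence measured after 10 min.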

[2] = molecular target: Muscarinic acetylcholine receptor M1 (Rattus norvegicus) (UniProt P08482); assay: qHTS Assay for Antagonists of Acetylcholine Muscarinic M1 Receptor: Measurement of IP-One Response (AID 944); settings: CHO-M1 cells, IP-One HTRF, antagonist mode; series mostly up to 46.1 µM; further: nearly all actives have a fitted effect of over 75% in size
How it was run: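 Read-out: HTRF competition between d2-IP1 and Eu-cryptate anti-IP1 antibody, emission 620 and 665 nm. Stimulus was carbachol, EC80 (200 nM), for 30 min in M1-CHO cells (rat receptor), after 10 min compound pre-treatment.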

[3] = molecular target: Pyruvate kinase (Leishmania mexicana) (UniProt Q27686); assay: qHTS Validation Assay for Inhibitors of Leishmania Mexicana Pyruvate Kinase (AID 945); settings: purified L. mexicana pyruvate kinase, enzyme activity, E451W mutant enzyme; series mostly up to 57.5 µM
How it was run: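 Eight-point qHTS titrations; enzyme 0.2 nM LmPYK (E451W mutant); substrates 0.5 mM PEP, 0.1 mM ADP; 7 mM MgCl2; 1 h room temperature; PKLight luminescence normalized to neutral control.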

[4] = Confirmation and Secondary Assay for Modulators of Hemoglobin Beta Chain Splicing at IVS2 654 locus (AID 910); settings: HeLa EGFP-654 splicing reporter, GFP fluorescence, 48 h; series mostly up to 46.1 µM;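 further: per-well total GFP intensity by laser scanning cytometry after 2-day treatment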
How it was run: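 HeLa cells stably carrying EGFP interrupted by mutant beta-globin IVS2-654 intron (CMV-driven) were treated with compound for 2 days at 37C; corrected splicing was scored as total peak GFP intensity per well (488 nm excitation, 500-520 nm emission).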

[5] = Confirmation and Secondary Assay for Modulators of Hemoglobin Beta Chain Splicing at IVS2 705 locus (AID 930); settings: HeLa EGFP-705 splicing reporter, GFP fluorescence, 48 h; series mostly up to 46.1 µM;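 further: HeLa cells stably expressing the EGFP-705 splicing reporter; GFP fluorescence per well restored by corrected splicing of the IVS2-705 intron in EGFP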
How it was run: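 HeLa IVS2-705 EGFP reporter cells, 500/well, compound 2 d at 37C; correct splicing yields fluorescent EGFP. Control: 500 nM antisense PNA. Read-out: total peak GFP intensity.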

[6] = molecular target: Pyruvate kinase PKM (Homo sapiens) (UniProt P14618); assay: qHTS Assay for Activators of Human Muscle Pyruvate Kinase (AID 954; active means well fitted curve in the direction sought with a large enough effect, not every such curve was filed as active); settings: purified human muscle pyruvate kinase, luciferase-coupled luminescence, 1 h; series mostly up to 57.5 µM
How it was run: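 PKM2, human, >95% pure, 0.1 nM; PEP 0.5 mM (Km), ADP 0.1 mM; 50 mM imidazole pH 7.2, 50 mM KCl, 0.01% Tween 20, 0.05% BSA; 1 h RT; luciferase luminescence readout.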

[7] = Cell Viability - LYMP2-001 (AID 921); settings: LYMP2-001 lymphoblastoid cell viability; series mostly up to 92.2 µM; further: nearly all actives have a fitted effect of over 70% in size
How it was run: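 Cellular ATP loss read by luciferase luminescence after 24 h compound exposure at 37 C in complete medium. LYMP2-001 lymphoblastoid cells, 2500/well; qHTS concentration-response data fitted with Hill equation for AC50.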

[8] = MultiTox-Fluor Cytotoxicity Assay - LYMP1-001 - Dead Cells (AID 946); settings: LYMP1-001 lymphoblastoid cells, dead-cell protease fluorescence; series mostly up to 92.2 µM;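 further: cells exposed to compound for 16 h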
How it was run: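 Seed 2500 LYMP1-001 cells/well, incubate 5 hr at 37 C; add compound, 16 hr at 37 C; add MultiTox-Fluor reagent, 60 min RT; read dead-cell fluorescence Ex/Em=485/520. Normalize to DMSO and 15 uM tetraoctylammonium bromide.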

[9] = MultiTox-Fluor Cytotoxicity Assay - LYMP1-001 - Live Cells (AID 947); settings: LYMP1-001 lymphoblastoid cells, live-cell protease fluorescence viability; series mostly up to 92.2 µM
[10] = Cell Viability - LYMP1-002 - Assay at 16 hr (AID 948); settings: LYMP1-002 lymphoblastoid cell viability; series mostly up to 92.2 µM
How it was run: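 ATP luminescence (CellTiter-Glo) was measured after 16 hr compound exposure at 37 C of 2500 lymphoblastoid LYMP1-002 cells per well. Concentration-response curves were fitted with the Hill equation to give AC50.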

[11] = MultiTox-Fluor Cytotoxicity Assay - LYMP1-002 - Live Cells (AID 955); settings: LYMP1-002 lymphoblastoid live-cell protease fluorescence viability; series mostly up to 46.1 µM;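 further: cells exposed to compound for 16 hours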
How it was run: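 LYMP1-002 lymphoblastoid cells; 2500 cells/well; 16 hr compound exposure, 37 C; MultiTox-Fluor reagent 60 min RT; live-cell fluorescence Ex/Em=405/510; qHTS concentration-response, Hill-equation AC50; tetraoctylammonium bromide positive control.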

[12] = MultiTox-Fluor Cytotoxicity Assay - LYMP1-002 - Dead Cells (AID 960); settings: LYMP1-002 lymphoblastoid cells, dead-cell protease fluorescence; series mostly up to 46.1 µM;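 further: cells exposed to compound for 16 h at 37 °C; nearly all actives have a fitted effect of over 60% in size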
How it was run: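 Readout: fluorescence at 485/520 from cell-impermeant bis-AAF-R110 cleaved by proteases leaking from damaged cells. LYMP1-002 lymphoblastoid line, 16 hr compound treatment at 37 C, concentration-response in qHTS format; Hill-equation AC50 values.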

[13] = MultiTox-Fluor Cytotoxicity Assay - LYMP1-003 - Dead Cells (AID 961); settings: LYMP1-003 lymphoblastoid cells, dead-cell protease fluorescence; series mostly up to 92.2 µM;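 further: cells exposed to compound for 16 h at 37 °C; nearly all actives have a fitted effect of over 70% in size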
How it was run: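 LYMP1-003 lymphoblastoid, 2500 cells/well, 5 hr settle then 16 hr cpd at 37 C; MultiTox-Fluor reagent 60 min RT; Ex/Em 485/520 dead-cell signal; norm. DMSO = 0%, 15 uM tetraoctylammonium bromide = 100%; Hill AC50.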

[14] = MultiTox-Fluor Cytotoxicity Assay - LYMP1-003 - Live Cells (AID 962); settings: LYMP1-003 lymphoblastoid cells, MultiTox-Fluor live-cell protease fluorescence; series mostly up to 92.2 µM;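 further: cells exposed to compound for 16 hours at 37 °C; cytotoxic hits lower the live-cell protease signal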
How it was run: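 Readout: live-cell fluorescence (Ex/Em=405/510) from GF-AFC cleavage after 60 min MultiTox-Fluor reagent at room temperature. Lymphoblastoid LYMP1-003 cells, 16 hr compound treatment, 37 C. Concentration-response fitted to standard Hill equation for AC50.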

[15] = Cell Viability - LYMP1-003 - Assay at 24 hr (AID 963); settings: LYMP1-003 lymphoblastoid cell viability; series mostly up to 92.2 µM
How it was run: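 CellTiter-Glo luminescence (intracellular ATP) read after 24 hr, 37 C compound exposure of 2500 LYMP1-003 human lymphoblastoid cells/well in complete medium; qHTS concentration series; AC50 via standard Hill equation.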

[16] = Cell Viability - LYMP1-003 - Assay at 40 hr (AID 964); settings: LYMP1-003 lymphoblastoid viability; series mostly up to 92.2 µM; further: nearly all actives have a fitted effect of over 60% in size
How it was run: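 LYMP1-003 lymphoblastoid cells, 2500/well; 5 hr preincubation, 40 hr compound exposure, 37 C; CellTiter-Glo 30 min RT; luminescence; Hill-fit AC50. Positive control tetraoctylammonium bromide.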

[17] = Cell Viability - LYMP2-003 (AID 965); settings: LYMP2-003 lymphoblastoid cell viability; series mostly up to 92.2 µM;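 further: cells exposed to compounds for 24 h before reading; nearly all actives have a fitted effect of over 50% in size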
How it was run: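 CellTiter-Glo luminescence quantified ATP loss after 24 h compound treatment of LYMP2-003 lymphoblastoid cells at 37 C. Titration series were fitted with the standard Hill equation to give AC50.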

[18] = Cell Viability - LYMP2-004 (AID 966); settings: LYMP2-004 lymphoblastoid cell viability, qHTS; series mostly up to 92.2 µM; further: nearly all actives have a fitted effect of over 65% in size
How it was run: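 Luminescent ATP read-out (CellTiter-Glo, 30 min RT) after 24 hr compound exposure at 37 C; 2500 lymphoblastoid cells/well, complete medium. Decrease in ATP = cytotoxicity; AC50 from standard Hill model.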

[19] = Cell Viability - LYMP2-005 (AID 967); settings: LYMP2-005 lymphoblastoid cell viability; series mostly up to 92.2 µM
How it was run: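 LYMP2-005 human lymphoblastoid cells (2500/well) were treated with compounds for 24 h at 37 C. Intracellular ATP was then measured by CellTiter-Glo luminescence after 30 min at room temperature. AC50 values came from Hill-equation fits of qHTS concentration-response data.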

[20] = Cell Viability - LYMP2-009 (AID 968); settings: LYMP2-009 lymphoblastoid cell viability; series mostly up to 92.2 µM; further: nearly all actives have a fitted effect of over 55% in size

Measured: outcome

Sequence of Pyruvate kinase (Leishmania mexicana) (Q27686 2-499 E452W): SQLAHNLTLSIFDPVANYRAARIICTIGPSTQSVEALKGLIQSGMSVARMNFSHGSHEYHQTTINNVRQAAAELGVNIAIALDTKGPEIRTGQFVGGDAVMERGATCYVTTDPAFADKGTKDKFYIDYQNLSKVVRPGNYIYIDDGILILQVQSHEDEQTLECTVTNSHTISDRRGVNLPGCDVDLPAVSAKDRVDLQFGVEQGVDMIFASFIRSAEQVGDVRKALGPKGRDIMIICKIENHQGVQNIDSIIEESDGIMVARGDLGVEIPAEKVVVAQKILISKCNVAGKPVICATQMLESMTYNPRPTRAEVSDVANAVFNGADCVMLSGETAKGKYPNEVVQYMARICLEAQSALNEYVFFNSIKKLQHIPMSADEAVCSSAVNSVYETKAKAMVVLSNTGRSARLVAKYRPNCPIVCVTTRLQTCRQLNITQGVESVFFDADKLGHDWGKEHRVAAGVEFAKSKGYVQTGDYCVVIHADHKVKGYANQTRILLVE
Sequence of Pyruvate kinase PKM (Homo sapiens) (P14618 whole entry, looked up): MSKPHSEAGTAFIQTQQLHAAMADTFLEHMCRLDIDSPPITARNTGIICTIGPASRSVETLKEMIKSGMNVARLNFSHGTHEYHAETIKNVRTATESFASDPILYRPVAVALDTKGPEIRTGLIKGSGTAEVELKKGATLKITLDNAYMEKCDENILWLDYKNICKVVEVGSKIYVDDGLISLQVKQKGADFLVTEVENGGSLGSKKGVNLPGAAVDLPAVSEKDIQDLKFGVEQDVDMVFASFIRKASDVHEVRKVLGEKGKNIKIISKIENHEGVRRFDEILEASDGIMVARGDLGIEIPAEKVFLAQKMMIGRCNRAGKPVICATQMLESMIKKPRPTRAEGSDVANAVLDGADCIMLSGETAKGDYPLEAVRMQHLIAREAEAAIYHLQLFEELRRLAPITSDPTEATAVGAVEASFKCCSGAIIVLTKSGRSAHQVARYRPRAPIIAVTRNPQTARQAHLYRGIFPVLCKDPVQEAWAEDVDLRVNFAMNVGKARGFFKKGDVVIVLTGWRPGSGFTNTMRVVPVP
Sequence of Muscarinic acetylcholine receptor M1 (Rattus norvegicus) (P08482 whole entry, looked up): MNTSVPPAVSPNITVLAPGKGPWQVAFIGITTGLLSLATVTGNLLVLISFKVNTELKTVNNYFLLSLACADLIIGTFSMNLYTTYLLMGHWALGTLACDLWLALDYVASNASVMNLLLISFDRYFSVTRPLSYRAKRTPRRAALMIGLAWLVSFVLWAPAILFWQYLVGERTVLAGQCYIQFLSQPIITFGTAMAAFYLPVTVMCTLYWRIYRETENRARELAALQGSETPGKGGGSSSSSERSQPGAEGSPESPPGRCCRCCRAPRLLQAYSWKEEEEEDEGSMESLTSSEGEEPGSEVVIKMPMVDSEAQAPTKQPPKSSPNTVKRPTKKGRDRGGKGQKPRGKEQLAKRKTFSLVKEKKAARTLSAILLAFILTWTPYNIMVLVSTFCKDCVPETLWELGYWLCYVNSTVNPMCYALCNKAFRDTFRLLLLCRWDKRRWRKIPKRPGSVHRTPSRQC

COc1ccc2c(c1OC)C(=O)OC2[C@H]1c2c(cc3c(c2OC)OCO3)CCN1C (stereo partly specified)
inactive: [1] | [2] | [3]

COc1ccc(C(C)=O)c(O)c1
inactive: [4] | [5]

CCC(C(=O)O)C1CCC(C)C(C(C)C(O)C(C)C(=O)C(CC)C2OC3(C=CC(O)[C@@]4(CC[C@](C)(C5CC[C@@](O)(CC)C(C)O5)O4)O3)C(C)CC2C)O1 (stereo partly specified)
inactive: [4] | [5]

Oc1cc2c(cc1O)C1c3ccc(O)c(O)c3OCC1(O)C2 (stereo unspecified)
inactive: [4] | [5]

CN(C)CC[C@H](c1ccc(Cl)cc1)c1ccccn1
inactive: [1] | [3] | [6]

C[C@@]12C(=O)OC(=O)[C@@]1(C)C1CCC2O1
inactive: [4] | [5]

CCCCCCCCCCCC(CC1OC(=O)C1CCCCCC)OC(=O)C(CC(C)C)NC=O (stereo unspecified)
inactive: [4] | [5]

c1coc(CNc2ncnc3nc[nH]c23)c1
inactive: [4] | [5]

CC(Cc1ccc(O)c(O)c1)(NN)C(=O)O (stereo unspecified)
inactive: [4] | [5]

Cc1ccc(O)c(C(CCN(C(C)C)C(C)C)c2ccccc2)c1 (stereo unspecified)
inactive: [4] | [5]

OCC(O)C(O)C(O)CO (stereo unspecified)
inactive: [4] | [5]

O=c1c(O)c(-c2ccc(O)c(O)c2)oc2cc(O)ccc12
inactive: [4]

Cc1cc(O)c2c(c1)C(=O)c1cccc(O)c1C2=O
not listed: [1] | [2] | [3] | [6]
inactive: all other assays above
